PubChem BioAssay (Tox21)
Where “and” joins values, the source holds several entries; their conditions need not be identical. Equal entries are not always repeated. Inconclusive results are not listed. Where a call stands in place of a potency, no number is given. Some structures have more than one record in an assay (separate samples or runs), and their calls can disagree. Calls of active or inactive are those of the source. Calls come from the whole dose curve; as a rule, active = well fitted curve in the direction sought with a large enough effect in the repeat runs; inconclusive = weak or mixed curves; inactive = no such curve, though single readings can be large; an effect the other way counts as inactive or inconclusive.

Assays:
[1] = A CellTox Green Cytotoxicity Assay to monitor cytotoxicity in HEK293 cells - 40 hour (AID 1224871); conditions: CellTox Green fluorescence; series mostly up to 76.8 µM; note: nearly all actives have a fitted effect of over 45% in size; note: potency is the fitted concentration of half-maximal effect
Outline: (§1)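 Homogeneous no-lysis format: HEK293 cell suspension mixed with CellTox Green reagent, seeded, incubated 5 h at 37 C/5% CO2, then dosed by pintool with compound in DMSO.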

[2] = qHTS RealTime-Glo MT Cell Viability Assay in HEK293 cells - 16 hour (AID 1224872); conditions: RealTime-Glo luminescence; series mostly up to 76.8 µM; note: nearly all actives have a fitted effect of over 50% in size; note: potency is the fitted concentration of half-maximal effect
Outline: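 Luminescence generated by NanoLuc from substrate produced by living HEK293 cells served as the viability signal. Each value reflects the reading at its stated time point during continuous 40 h compound exposure at 37 C.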

[3] = qHTS RealTime-Glo MT Cell Viability Assay in HepG2 cells - 8 hour (AID 1224873); conditions: RealTime-Glo luminescence; series mostly up to 76.8 µM; note: nearly all actives have a fitted effect of over 55% in size; note: potency is the fitted concentration of half-maximal effect
Outline: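 HepG2 cells mixed with RealTime-Glo MT reagents (NanoLuc plus cell-permeant prosubstrate) were seeded at 600 cells/well, incubated 5 h at 37 C/5% CO2, then pinned with compounds in DMSO; nonlytic luminescence tracked viability during 40 h treatment.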

[4] = qHTS RealTime-Glo MT Cell Viability Assay in HEK293 cells - 40 hour (AID 1224874); conditions: RealTime-Glo luminescence; max response: stronger effect = lower value; note: nearly all actives have a fitted effect of over 50% in size; note: potency is the fitted concentration of half-maximal effect
Outline: (§2)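 Measured as luminescence from the same continuously cultured HEK293 wells at successive time points (0, 8, 16, 24, 32, 40 h) after compound addition. Reagent present from seeding; dosing at 5 h; incubation 37 C.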

[5] = A CellTox Green Cytotoxicity Assay to monitor cytotoxicity in HEK293 cells - 24 hour (AID 1224875); conditions: CellTox Green fluorescence; series mostly up to 76.8 µM; note: nearly all actives have a fitted effect of over 45% in size; note: potency is the fitted concentration of half-maximal effect
Outline: as §1

[6] = A CellTox Green Cytotoxicity Assay to monitor cytotoxicity in HepG2 cells - 16 hour (AID 1224876); conditions: CellTox Green fluorescence; series mostly up to 76.8 µM; note: nearly all actives have a fitted effect of over 45% in size; note: potency is the fitted concentration of half-maximal effect
Outline: (§3)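 Fluorescent DNA-binding dye, 600 HepG2 cells/well, 5 h preincubation then compound in DMSO; same plates read at 0–40 h, 37 C.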

[7] = qHTS RealTime-Glo MT Cell Viability Assay in HepG2 cells - 32 hour (AID 1224877); conditions: RealTime-Glo luminescence; series mostly up to 76.8 µM; note: nearly all actives have a fitted effect of over 55% in size; note: potency is the fitted concentration of half-maximal effect
Outline: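 Tox21 10K library screened in qHTS format on HepG2 cells carrying RealTime-Glo reagents. Compounds were added after a 5 h preincubation, and the luminescent signal from continuous culture was measured repeatedly during 40 h treatment.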

[8] = A CellTox Green Cytotoxicity Assay to monitor cytotoxicity in HepG2 cells - 24 hour (AID 1224878); conditions: CellTox Green fluorescence; series mostly up to 76.8 µM; note: nearly all actives have a fitted effect of over 45% in size; note: potency is the fitted concentration of half-maximal effect
Outline: as §3

[9] = A CellTox Green Cytotoxicity Assay to monitor cytotoxicity in HepG2 cells - 40 hour (AID 1224879); conditions: CellTox Green fluorescence; series mostly up to 76.8 µM; note: nearly all actives have a fitted effect of over 40% in size; note: potency is the fitted concentration of half-maximal effect
Outline: as §3

[10] = qHTS RealTime-Glo MT Cell Viability Assay in HEK293 cells - 0 hour (AID 1224880); conditions: RealTime-Glo luminescence; series mostly up to 76.8 µM
Outline: as §2

Structure (SMILES)	Potency [1]	Potency [2]	Potency [3]	Potency [4]	Potency [5]	Potency [6]	Potency [7]	Potency [8]	Potency [9]	Potency [10]	max response [4]
CCCCCCCCn1sc(Cl)c(Cl)c1=O	1.95 µM (active)	3.47 µM (active)	6.16 µM (active)	3.47 µM (active)	1.1 µM (active)	7.76 µM (active)	5.49 µM (active)	11 µM (active)	9.77 µM (active)	inactive	
CC1=NC(C)OC1C (stereo not given)	inactive	inactive	inactive		inactive	inactive	inactive	inactive	inactive	inactive	0.967% (inactive)
COc1cc(-c2ccc(N=C=O)c(OC)c2)ccc1N=C=O	inactive	inactive	inactive		inactive	inactive	inactive	inactive	inactive	inactive	-10% (inactive)
CC(=O)OCC(C)OC(C)=O (stereo not given)	inactive	inactive	inactive		inactive	inactive	inactive	inactive	inactive	inactive	-0.171% (inactive)
O=c1c(-c2ccccc2)c1-c1ccccc1	5.35 µM (active)	15.1 µM (active)	23.9 µM (active)	10.7 µM (active)	5.35 µM (active)	inactive	15.1 µM (active)	10.7 µM (active)	10.7 µM (active)	inactive	
CCCCCCCCOC(=O)c1ccc(O)cc1	38.8 µM (active) and 49 µM (active)	27.4 µM (active)	inactive	27.4 µM (active)	43.5 µM (active) and 43.6 µM (active)	inactive and 43.6 µM (active)	inactive	inactive and 43.6 µM (active)	inactive and 49 µM (active)	inactive	
O=[N+]([O-])c1cc([N+](=O)[O-])c2ccc(S(=O)(=O)O)cc2c1O	inactive	inactive	inactive		inactive	inactive	inactive	inactive	inactive	inactive	-17.1% (inactive)
CCCCN1CCCC[C@H]1C(=O)Nc1c(C)cccc1C	inactive	inactive	inactive		inactive	inactive	inactive	inactive	inactive	inactive	-2.09% (inactive)
CCCCN(CCCC)C(=O)N(CCCC)CCCC	inactive	inactive	inactive		inactive	inactive	inactive	inactive	inactive	inactive	-2.17% (inactive)
CSc1ccc(/C=C2/C(C)=C(CC(=O)O)c3cc(F)ccc32)cc1	inactive	inactive	inactive		inactive	inactive	inactive	inactive	inactive	inactive	9.83% (inactive)
Clc1ccc2nsnc2c1NC1=NCCN1	inactive	inactive	inactive		inactive	inactive	inactive	inactive	inactive	inactive	0.404% (inactive)
CCOC(=O)O[C@H](C)OC(=O)c1ccc2c(c1)cc(C(=O)NC1CCN(C(C)C)CC1)n2Cc1cc(-c2ccc(Cl)s2)on1	18.2 µM (active)	10.2 µM (active)	16.2 µM (active)	11.5 µM (active)	20.4 µM (active)	11.5 µM (active)	10.2 µM (active)	11.5 µM (active)	10.2 µM (active)	inactive	
CCCCCCCCCCn1cc[n+](CCCCCCCCCC)c1C	19.5 µM (active)	6.93 µM (active)	49 µM (active)	0.979 µM (active)	17.4 µM (active)	21.9 µM (active)	19.5 µM (active)	17.4 µM (active)	15.5 µM (active)	inactive	
CC(C)=CCOc1ccc(/C=C/C(=O)c2ccc(OCC=C(C)C)cc2OCC(=O)O)cc1	inactive	inactive	inactive		inactive	inactive	inactive	inactive	inactive	inactive	1.22% (inactive)
CC(C)(C)c1ccc(C(=O)O)cc1	inactive	inactive	inactive		inactive	inactive	inactive	inactive	inactive	inactive	-13.2% (inactive)
N#CC1(c2ccc(F)cc2)CCC(=O)CC1	inactive	inactive	inactive		inactive	inactive	inactive	inactive	inactive	inactive	6.72% (inactive)
CCCCCCCCCCCCCC[P+](CCCC)(CCCC)CCCC (tested in a mixture with another compound)	15.6 µM (active)	8.76 µM (active)	19.6 µM (active)	0.349 µM (active)	17.5 µM (active)	19.6 µM (active)	19.6 µM (active)	15.6 µM (active)	13.9 µM (active)	inactive	
